MazF activator = activators of E. coli MazEF toxin-antitoxin RNase. activation, % at 20 µM. FAM/BHQ RNA-DNA oligo cleavage fluorescence, 5 h. AID 504720. P0AE70. actives 0.32% (n = 350,000); in the data active means activation above about 50%
ugtP null kill = compounds lethal to S. aureus RN4220 ugtP deletion mutant; OD600 growth, 16 h; growth inhibition, % (test concentration not listed); actives 0.54% (n = 330,000); in the data active means growth inhibition above about 68%;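 further: plate controls were untreated wells for no effect and antibiotic for full effect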
RN4220 kill = S. aureus RN4220 growth inhibition; inhibition, % (concentration not given with the values); actives 0.33% (n = 330,000); AID 1259311; OD600, 16 h; in the data active means inhibition above about 85%;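 further: plate controls were untreated cells for no effect and reference antibiotic for full effect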
TcdB inh = inhibitors of Clostridioides difficile toxin B glycohydrolase; TcdB glycohydrolase enzymatic assay, plate reader; inhibition, % at 9.99 µM; actives 0.24% (n = 350,000); AID 652162; in the data active means inhibition above about 10%
Mtb hypoxia rep = reduces hypoxia-regulated biosensor signal in M. tuberculosis. M. tuberculosis hypoxia-regulated fluorescent reporter, fluorescence. fluorescence inhibition, % (test concentration not listed). actives 0.1% (n = 300,000); in the data active means fluorescence inhibition mostly above about 23%, no sharp cut-off; inactive means mostly below about 17%
PfHsp40 rescue = rescue of PfHsp40-mediated yeast toxicity; growth rescue, % at 12.5 µM; actives 0.68% (n = 340,000); S. cerevisiae expressing PfHsp40, growth rescue, ATP luminescence; AID 504582; in the data active means growth rescue above about 28%, passing the limit was not always enough;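 further: yeast W303a lacking pdr1 and pdr3 grown in galactose medium; growth measured after three days at 30 °C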
* hit, by the source's call; nt = no result given; + = active, no number. This is a sample that favours compounds with a hit; in the whole collection about 1.3% have one here.

SMILES	MazF activator	ugtP null kill	RN4220 kill	TcdB inh	Mtb hypoxia rep	PfHsp40 rescue
O=C(Nc1ccc(F)cc1)NC1(C(=O)NCc2ccco2)CCCCC1	3	-8	-6	nt	0	0
COc1ccc(S(=O)(=O)N(C(=O)c2ccncc2)c2ccc(OC(=O)c3ccncc3)cc2)cc1	4	0	4	-1	4	515*
CC(OC(=O)C1=COCCO1)C(=O)c1ccc(Br)cc1 (configuration not stated)	6	4	3	14*	3	-1
O=C(C1CCCCC1)N1CC[C@@H]2[C@@H](CO)Nc3ccc(Br)cc3[C@@H]21	nt	nt	nt	0	nt	nt
Cc1ccc(S(=O)(=O)N2[C@@H](c3ccc(Cl)cc3)C(C(=O)O)=CC[C@H]2c2ccc(C(C)C)cc2)cc1	-2	57	25	0	10	6
CC(C)OC(=O)c1cccc(C(=O)Oc2ccc(Br)cc2)n1	1	-4	-4	nt	-2	0
CC(=NNC(=S)NC1CCCCC1)c1ccc(O)cc1	nt	3	-6	nt	16	nt
CSc1ccccc1OCc1cc(C(=O)N2CCN(C)C(c3ccccc3)C2)no1 (configuration not stated)	5	-18	2	2	-9	78*
Cc1cc(O)c2c(c1O)C(=O)[C@]13C(=C2O)C(=O)[C@@H]2[C@@H](O)[C@H]1[C@@H]1[C@H](O)[C@H]3C(=O)C3=C(O)c4c(O)cc(C)c(O)c4C(=O)[C@]312	-21	99*	99*	nt	nt	71*
Cc1ccccc1C(=O)NC(=S)Nc1ccc(N2CCOCC2)cc1	0	4	38	0	14	-1
O=C(Nc1nnc(C(F)(F)F)s1)c1ccc(Br)s1	-1	81*	84	17*	10	-2
CCCCCCC[C@@H](C/C=C/CCC(=O)N(C)C/C(=C/Cl)C/C(=C\C(=O)N1CC(OC)=CC1=O)OC)OC	-8	-23	4	-1	-3	37*
Cc1ccc(OCC(=O)OCCN2C(=O)c3ccccc3C2=O)cc1C	-7	nt	nt	0	nt	0
CCCCCCOC(=O)C[N+](C)(C)CCOC1CC2CCC1(C)C2(C)C (configuration not stated)	-8	34	6	nt	-7	1
CCOC(=O)c1c(/N=C/c2c(O)n(-c3ccc(F)cc3)c(=S)[nH]c2=O)sc2c1CCCC2	-136	1	2	nt	1	41*
COC(=O)c1[nH]c2cccc(OC)c2c1NC(=O)CN1CCOCC1	-6	-8	-9	nt	0	52*
Cc1nc2ccc(C(=O)NCc3ccc4c(c3)OCO4)cc2s1	3	7	-1	1	1	589*
CCOc1ccccc1NC(=O)Cn1nnc(C(=O)NCc2ccc3c(c2)OCO3)c1N	65*	0	1	1	3	0
Clc1ccc(-c2n[nH]c3c2CCC3)cc1Cl	0	8	11	nt	nt	241*
Cc1cc(O)cc(O)c1C=NCc1ccco1	90*	3	6	1	9	-1
c1ccc(C(c2nnnn2Cc2ccco2)N2CCN(c3nc4ccccc4s3)CC2)cc1 (configuration not stated)	-14	7	-2	nt	-4	2
c1ccc(Nc2ccc(Nc3ccccc3)cc2)cc1	-14	-7	0	-2	21	0
CN(C)C(=O)CN1c2cccc3cccc(c23)S1(=O)=O	2	-11	4	1	7	-1
Cc1cc(C=NNC(N)=S)c(C)n1-c1ccc(Cl)c(Cl)c1	nt	-7	8	nt	nt	nt
Cc1ccc(-c2c(C(=O)NN=Cc3sccc3C)nnn2-c2nonc2N)cc1	nt	84	94*	nt	-1	nt
SMILES	MazF activator	ugtP null kill	RN4220 kill	TcdB inh	Mtb hypoxia rep	PfHsp40 rescue
O=C(/C=C/c1ccc(-c2ccccc2)cc1)NCc1cccnc1	1	-2	1	1	4	1
COc1ccc(C(=O)On2c(-c3ccc(Br)cc3)nc3ccccc3c2=O)cc1	-6	-18	4	1	-15	375*
Cc1c(Cl)cnn1CC(=O)NC1C(=O)N2C(C(=O)O)=C(CSc3nnnn3C)CSC12 (configuration not stated)	-6	100*	100*	0	nt	-1
Clc1ccc2c(N/N=C/c3cccc(Br)c3)ccnc2c1	10	nt	nt	0	nt	1
O=C1C2C(C(=O)N1N=Cc1cc([N+](=O)[O-])ccc1O)C1C=CC2C12CC2 (configuration not stated)	nt	81	93*	nt	3	nt
Cc1cccc(Nc2nc(-c3ccccn3)cs2)n1	-9	-25	28	nt	8	512*
CCCCC(=O)NC(c1ccc(N(C)C)cc1)c1ccc2cccnc2c1O (configuration not stated)	4	nt	nt	0	nt	509*
COC(=O)N1CCc2c(sc(NC(=O)C3=COCCO3)c2C#N)C1	-2	-4	0	1	-7	1
CC(=O)N1CC[C@@H]2[C@@H](CO)Nc3ccc(-c4ccccc4)cc3[C@@H]21	nt	nt	nt	11*	nt	nt
O=C1CCc2ccccc2N1	-5	6	11	3	13	-1
CN(C)c1nc(-c2ccccn2)nnc1-c1ccccc1	2	3	13	nt	nt	393*
CCn1c2ccc(OC)cc2c2nc3ccccc3nc21	18	10	7	nt	6	nt
O=C(O)C=CC(=O)Nc1ccc(S(=O)(=O)Nc2nccs2)cc1	nt	0	1	nt	4	nt
C[C@@H]1CN([C@@H](C)CO)C(=O)c2cc(-c3ccncc3)cnc2O[C@H]1CN(C)Cc1ccc(Oc2ccccc2)cc1	nt	nt	nt	1	nt	nt
O=S(=O)(N1CCCCC1)n1nnc2ccccc21	-3	4	8	nt	7	39*
COCCCn1c(=O)/c(=C\c2ccccc2OC(F)F)s/c1=C(/C#N)C(=O)N1CCOCC1	-2	nt	nt	2	nt	2
Cc1c(Cl)c(C(F)F)nn1CC(=O)NC1C(=O)N2C(C(=O)O)=C(CSc3nnnn3C)CSC12 (configuration not stated)	8	97*	100*	2	nt	1
COc1ccc(-c2cn[nH]c2-c2ccc(O)cc2O)cc1	0	10	-1	15*	2	0
CCOC(=O)c1nnn(CC(=O)Nc2cccc(OC)c2)c1C(=O)OCC	6	5	2	nt	nt	0
OCCCNc1nc(-c2ccc(Cl)cc2)nnc1-c1ccc(Br)cc1	9	-8	-9	nt	-9	28*
O=C1C(Cl)=C(NCCCN2CCOCC2)C(=O)N1CCc1ccccc1	-5	1	5	nt	11	-2
O=C(Cc1ccc(Cl)cc1)NCCc1c[nH]c2ccccc12	3	nt	nt	1	nt	-1
O=[N+]([O-])c1cc(CN2CCN(c3cccc(C(F)(F)F)c3)CC2)c2cccnc2c1O	3	86*	61	2	6	48*
C[C@@H]1CN([C@@H](C)CO)C(=O)c2cccc(NC(=O)CCCCCC(=O)Nc3ccccc3N)c2O[C@@H]1CN(C)C(=O)Nc1ccc(C(F)(F)F)cc1	nt	nt	nt	0	nt	nt
CC(C)C#Cc1cnc2c(c1)C(=O)N([C@H](C)CO)C[C@H](C)[C@H](CN(C)C(=O)c1ccc3c(c1)OCO3)O2	nt	nt	nt	-1	nt	nt

From PubChem
